We go through 108 compounds from the supplement of paper PMC11150407.

SMILES strings stand for the structures. In all, about 3,000 compounds went through this assay and about 45 (2%) showed an effect of 50% or more. Shown is part of a subset that was picked to be rich in strong results.

The assay deals with MOLM1 and UCSD/AML1 (averaged). In words: cell viability relative to DMSO control (POC); higher = less growth inhibition. The conditions noted are these: 1 µM; 72 h. As to the method: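 Primary viability screen in the 3q26 EVI1-high AML cell lines MOLM1 and UCSD/AML1, compounds at 1 uM for 72 h. ATP CellTiter-Glo read-out given as percent viable over DMSO control (POC), averaged over duplicates. This mapping covers the TimTec NDL-3000 natural derivative library, whose compounds are identified by TimTec catalogue codes (ST...).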
Regarding `COc1cc(C(=O)Oc2ccccc2)cc(OC)c1OC`, the cell viability amounted to 108%.

Turning to `N#CC1=C(N)Oc2cc(O)ccc2C1c1ccccc1F` (stereo not drawn), the cell viability came to 13.8%.

Consider `CCOc1cc2c(cc1OCC)C(c1cccc(F)c1F)NCC2` (stereo not drawn), for which the cell viability came to 86.1%.

`COc1cc(C(=O)Nc2ccc(C(=O)c3cccs3)cc2)cc(OC)c1OC`: the cell viability came out at 99.7%.

For `COc1ccc(/C=C/C(=O)c2ccc(O)cc2C)cc1`, the cell viability was 22.5%.

As to `Cn1c(SCc2ccc(Cl)cc2)nc2c(=O)[nH]cnc21`, the cell viability was 90%.

For the compound `CN(C)c1ccc2cc3ccc(=[N+](C)C)cc-3oc2c1`, the cell viability amounted to 3.15%.

`Cc1ccc2c(O)c([N+](=O)[O-])c(=O)oc2c1`: the cell viability was 103%.

Turning to `COc1cc(C(=O)Nc2ccccc2C(=O)NCc2ccccc2)cc(OC)c1OC`, the cell viability came out at 85.2%.

For the compound `O=C(O)/C=C/c1ccc([N+](=O)[O-])cc1`, the cell viability worked out at 109%.

As to `CCOC(=O)[C@H]1CCC(=O)N1`, the cell viability came out at 17.6%.

Consider `COc1ccc(Br)cc1/C=C/C(=O)O`, for which the cell viability came out at 95.6%.

For the compound `Cc1ccc(-n2c(SCc3ccccc3F)nc3c(=O)[nH]cnc32)cc1`, the cell viability was determined as 95.2%.

`COC(=O)c1ccc(NC(=O)c2cc(OC)c(OC)c(OC)c2)cc1`: the cell viability is 23.1%.

In the case of `Cc1ccc2c(CN3CCN(Cc4ccc(Br)cc4F)CC3)cc(=O)oc2c1`, the cell viability turned out to be 100%.

With `O=C1CC(n2c(=O)oc3ccccc32)C2COC1O2` (stereo not drawn), the cell viability is 14.7%.

With `Cc1ccc2occ(C)c(=O)c2c1`, the cell viability worked out at 98.5%.

As to `COc1cc(C(=O)Nc2ccc3c(c2)ncn3C)cc(OC)c1OC`, the cell viability came out at 19%.

Take `COc1cc(C2C(C#N)=C(N)Oc3n[nH]c(C)c32)ccc1O` (stereo not drawn): the cell viability is 110%.

Consider `COc1cc(C(=O)NC2Cc3ccccc3NC2=O)cc(OC)c1OC` (stereo not drawn), for which the cell viability is 109%.

As to `COC(=O)c1ccc2c(c1)C(=O)/C(=C/c1ccc(O)c(OC)c1)O2`, the cell viability was 84.6%.

For the compound `Cc1ccc2c(C)cc(=O)[nH]c2c1C`, the cell viability amounted to 109%.

Turning to `Cc1cc2oc(=O)cc(O)c2cc1C`, the cell viability was 95.7%.

`Cc1ccc(-c2cc(=O)c3ccccc3o2)cc1`: the cell viability turned out to be 92.3%.

As for `CCN(CC)CCC(=O)c1ccc(OC)c(OC)c1`, the cell viability came out at 98.6%.

Regarding `CCc1cccc(C)c1NC(=O)CN1CCN(Cc2cc(=O)oc3cc(C)ccc23)CC1`, the cell viability came to 95.4%.

`CN1CCN(Cc2c(O)ccc3cc(-c4nc5ccccc5s4)c(=O)oc23)CC1`: the cell viability is 101%.

Take `COc1cc(OC)c(C(=O)/C=C/c2ccc(O)cc2)c(OC)c1`: the cell viability worked out at 100%.

On to `COc1cc(C(=O)/C=C2\C(=O)Nc3ccccc32)cc(OC)c1OC`, for which the cell viability came out at 21.6%.

Consider `O=C(OCC1CCCN2CCCCC12)c1ccccc1O` (stereo not drawn), for which the cell viability was 96.9%.

As to `CCOC(=O)c1ccc2[nH]c(=O)c(C)c(O)c2c1`, the cell viability stood at 108%.

With `COc1ncnc2nc[nH]c12`, the cell viability worked out at 100%.

With `Cn1c(=O)c2ccccc2n(CC(=O)N2CCc3ccccc3C2)c1=O`, the cell viability was 107%.

Turning to `N#CC1=C(N)Oc2cc(O)ccc2C1c1ccccc1` (stereo not drawn), the cell viability is 104%.

In the case of `COc1ccc(/C=C2\Oc3ccc(Br)cc3C2=O)cc1`, the cell viability was 97.7%.

As for `COc1ccc(C(=O)/C=C2\C(=O)Nc3ccccc32)cc1OC`, the cell viability turned out to be 52.3%.

`COc1cc(C(=O)N2CCN(C(=O)c3cccc(Cl)c3)CC2)cc(OC)c1OC`: the cell viability is 102%.

Turning to `NC(=O)CC1CCCCN1` (stereo not drawn), the cell viability is 126%.

For `Cc1ccc(OCCSc2ncnc3nc[nH]c23)cc1`, the cell viability stood at 92.7%.

As to `O=C(CCNc1n[nH]c(=O)[nH]c1=O)N/N=C/c1cccnc1`, the cell viability worked out at 93%.

For `CCOc1ccccc1C1CCCC2(O)CCN(CC(=O)NCc3ccco3)CC12` (stereo not drawn), the cell viability turned out to be 99.5%.

Take `COc1ccc(C(=O)c2sc(Nc3cccc(F)c3)nc2N)cc1OC`: the cell viability was 96.9%.

On to `CCOc1ccc(/C=C2/Oc3ccc(C(=O)OC)cc3C2=O)cc1OCC`, for which the cell viability was 96.6%.

As to `Cc1ccc(-n2c(SCc3cccc(Cl)c3)nc3c(=O)[nH]cnc32)cc1`, the cell viability was 114%.

Regarding `COC(=O)c1c(C)n(CCOc2ccc(F)cc2)c2ccc(O)cc12`, the cell viability came out at 96.9%.

As for `COc1cc(C(=O)N2CCOCC2)cc(OC)c1OC`, the cell viability worked out at 98.2%.

For the compound `CC(=O)OC1CC(n2cc(C)c(=O)[nH]c2=O)OC1CO` (stereo not drawn), the cell viability came out at 98.2%.

For the compound `COc1cc(C(=O)Nc2ccc(C(F)(F)F)cc2)cc(OC)c1OC`, the cell viability was found to be 93.8%.

In the case of `COc1cc(/C=C/C(=O)c2ccc(C(=O)/C=C/c3cc(OC)c(OC)c(OC)c3)cc2)cc(OC)c1OC`, the cell viability amounted to 106%.

Turning to `CCn1c2ccccc2c2cc(/C=N/NC(=O)c3cc(OC)c(OC)c(OC)c3)ccc21`, the cell viability turned out to be 10.7%.

`O=C(/C=C/c1ccc([N+](=O)[O-])cc1)c1cccc2ccccc12`: the cell viability was determined as 32.8%.

With `O=c1c(O)c(-c2ccc(F)cc2)oc2cc(Cl)ccc12`, the cell viability is 100%.

For `O=C(/C=C/c1cccc(NC(=O)c2ccc(Br)cc2)c1)c1cccc(NC(=O)c2ccc(Br)cc2)c1`, the cell viability was found to be 1.83%.

In the case of `COc1ccc(/C=C/C(=O)N2CCc3c([nH]c4ccccc34)C2c2ccc(OC)cc2)cc1` (stereo not drawn), the cell viability was 90.2%.

In the case of `COc1ccc(/C=C/C(=O)Oc2ccc(C(C)C)cc2)c(OC)c1`, the cell viability was found to be 101%.

Consider `COc1ccc2c(=O)cc(C(Cl)(Cl)Cl)oc2c1`, for which the cell viability turned out to be 5.13%.

On to `N#CC1=C(N)Oc2cc(O)ccc2C1c1cccc([N+](=O)[O-])c1` (stereo not drawn), for which the cell viability came out at 101%.

On to `O=C(Nc1c(C(=O)Nc2ccccc2)c2ccccc2n(Cc2ccc(F)cc2)c1=O)c1ccccc1`, for which the cell viability came to 94.1%.

Take `COc1ccc(Nc2nc(N)c(C(=O)c3ccc(OC)c(OC)c3)s2)cc1`: the cell viability was 15.4%.

Take `COc1cc(C2C(C#N)=C(N)Oc3cc(N)ccc32)cc(OC)c1OC` (stereo not drawn): the cell viability amounted to 13.5%.

With `COc1ccc(OC)c(NC(=O)c2cc(OC)c(OC)c(OC)c2)c1`, the cell viability was 85.9%.

With `COc1cc(C(=O)NC(C(=O)O)C(C)C)cc(OC)c1OC` (stereo not drawn), the cell viability came out at 103%.

As for `COc1cc(C(=O)CCNc2ccc(F)cc2)cc(OC)c1OC`, the cell viability came out at 78.3%.

Turning to `Cc1[nH]c2ccc(Br)cc2c1CCNC(=O)c1cccs1`, the cell viability stood at 100%.

As for `COc1ccc2c(c1)c(CC(=O)NCCSc1ccccc1)c(C)n2C(=O)c1ccc(Cl)cc1`, the cell viability is 98.5%.

On to `N#CC1=C(N)Oc2cc(O)ccc2C1c1cccc(C(F)(F)F)c1` (stereo not drawn), for which the cell viability was 22.1%.

In the case of `CCOC(=O)c1c(CC(C#N)(c2ccccc2)c2ccccc2)n(C)c2cc(Br)c(OC)cc12`, the cell viability was 17.7%.

Take `COc1cc(C(=O)Nc2ccc3ncn(C)c3c2)cc(OC)c1OC`: the cell viability is 93.9%.

Regarding `O=C(N/N=C/c1cc(N=Nc2cccc(C(F)(F)F)c2)ccc1O)c1ccc2c(c1)OCO2`, the cell viability turned out to be 21.3%.

On to `O=C(/C=C/c1ccccc1)c1cc(O)ccc1O`, for which the cell viability worked out at 93.7%.

Consider `COc1ccccc1CNC(=O)c1cc(OC)c(OC)c(OC)c1`, for which the cell viability was determined as 100%.

`Cc1ccc2c(CN3CCN(C(=O)OC(C)(C)C)CC3)cc(=O)oc2c1`: the cell viability is 14.9%.

`O=C(CSc1nc2ccccc2c(=O)[nH]1)NCc1ccccc1Cl`: the cell viability was found to be 107%.

Consider `O=c1cc(-c2ccccc2Cl)oc2c(Br)cc(Cl)cc12`, for which the cell viability came to 112%.

Take `COc1ccc(-c2cc(C(F)(F)F)nc(SC3CC(O)C4OCC3O4)n2)cc1OC` (stereo not drawn): the cell viability is 98.4%.

Take `COc1ccc(C(NS(=O)(=O)c2ccc(C)cc2)c2nccc3cc(OC)c(OC)cc23)cc1OC` (stereo not drawn): the cell viability is 98.4%.

On to `CNC(=O)c1ccccc1NC(=O)C(=O)c1c[nH]c2ccccc12`, for which the cell viability was 111%.

Regarding `CCc1ccc2oc(=O)cc(CN3CCN(Cc4nc(-c5ccc(C)cc5)oc4C)CC3)c2c1`, the cell viability worked out at 96.3%.

Turning to `COc1cc(/C=N/NC(=O)CCC(=O)Nc2ccccc2C)cc(OC)c1OC`, the cell viability was 91.6%.

For `O=c1[nH]c(=O)n(C2CC(O)C(CO)O2)cc1C(F)(F)F` (stereo not drawn), the cell viability was determined as 29.6%.

As for `COc1ccc(/C=C2\CCc3ccccc3C2=O)cc1`, the cell viability turned out to be 94%.

With `CCOC(=O)CSc1nc2c(c(=O)[nH]c(=O)n2C)n1Cc1cccc(C)c1`, the cell viability stood at 100%.

Take `COc1ccc(/C=C/C(=O)c2ccccc2)cc1COc1ccc(Cl)cc1`: the cell viability stood at 106%.

On to `CCN(CC)c1ccc2cc(-c3ccccc3)c(=O)oc2c1`, for which the cell viability was found to be 96.9%.

As for `O=C(O)c1ccccc1-c1c2ccc(=O)c(Br)c-2oc2c(Br)c(O)ccc12`, the cell viability turned out to be 103%.

With `O=C(/C=C/c1ccc([N+](=O)[O-])cc1)NCc1ccc2c(c1)OCO2`, the cell viability was determined as 97%.

Consider `CCOC(=O)/C=C1\NC(C)(C)Cc2cc3c(cc21)OCCO3`, for which the cell viability worked out at 89.5%.

For the compound `COc1ccc(C2c3[nH]c4ccccc4c3CCN2CC(=O)Nc2ccc(C)cc2)cc1` (stereo not drawn), the cell viability was 87.2%.

`COc1ccc(NC(=O)CSc2nc3c(=O)[nH]cnc3n2-c2ccc(C)cc2)cc1OC`: the cell viability was 92.8%.

Regarding `COc1ccc(NC(=O)CSc2nc3c(=O)[nH]cnc3n2-c2ccc(C)cc2)c(OC)c1`, the cell viability was determined as 102%.

Take `O=C(O)c1ccc2[nH]c3c(c2c1)CCCC3`: the cell viability stood at 95.7%.

`O=C(Cn1c(=O)cc(C(=O)N2CCCCC2)c2ccccc21)Nc1ccc(F)cc1`: the cell viability worked out at 89.9%.

On to `Cc1cc(C)c(NC(=O)Cn2c(=O)cc(C(=O)N3CCc4ccccc4C3)c3ccccc32)c(C)c1`, for which the cell viability is 100%.

For `COc1ccc(/C=C/C(=O)O)cc1COc1ccccc1`, the cell viability came out at 101%.

For the compound `O=c1cc(C(Cl)(Cl)Cl)oc2ccc(Cl)cc12`, the cell viability is 7.16%.

Regarding `COc1cc(C(=O)N2c3ccccc3CC2C)cc(OC)c1OC` (stereo not drawn), the cell viability stood at 91.9%.

On to `O=C(/C=C/c1ccc(NC(=O)c2cc(NC(=O)C(c3ccccc3)c3ccccc3)cc(NC(=O)C(c3ccccc3)c3ccccc3)c2)cc1)c1ccccc1`, for which the cell viability is 94.6%.

As for `Cc1cc2c(c(O)c1-c1c(C)cc3c(c1O)/C(=C/Nc1c(C)n(C)n(-c4ccccc4)c1=O)C(=O)C(O)=C3C(C)C)/C(=C/Nc1c(C)n(C)n(-c3ccccc3)c1=O)C(=O)C(O)=C2C(C)C`, the cell viability worked out at 84.6%.

Regarding `CCCCCCOC(=O)c1ccccc1NC(=O)c1c(O)c2ccccc2[nH]c1=O`, the cell viability came out at 97.5%.

Take `COc1cc(C(=O)Nc2ccc(CN3CCCC3)cc2)cc(OC)c1OC`: the cell viability was 87.4%.

In the case of `Cc1ccc2occc(=O)c2c1`, the cell viability amounted to 100%.

With `O=C(/C=C/c1ccc(O)cc1)c1ccc(O)cc1O`, the cell viability is 102%.

Take `COc1ccc(C(=O)Nc2ccc3ncn(C)c3c2)cc1OC`: the cell viability came out at 101%.

On to `CC(Cl)COC(=O)/C=C/c1ccc([N+](=O)[O-])cc1` (stereo not drawn), for which the cell viability came out at 108%.

As for `O=c1cc(-c2ccccc2Br)oc2ccc(Cl)cc12`, the cell viability turned out to be 110%.

On to `CC(C)C(=O)NCC(=O)NCC(=O)O`, for which the cell viability came out at 98.8%.

As for `CCOC(=O)c1ccc2[nH]c(=O)c(Cc3ccccc3)c(O)c2c1`, the cell viability worked out at 97.9%.

As to `CCOC(=O)c1c(C)n(-c2ccccc2)c2cc(Br)c(OC)cc12`, the cell viability was 110%.
